The list is not random: actives were taken first. Their share in the collection is about 10%.
NIH3T3 tox: cytotoxic compounds in NIH 3T3 cells. NIH 3T3 viability, CellTiter-Glo ATP luminescence, 48-72 h. Potency, µM (highest dose often 96.7 µM), hits mostly inhibitors. 94,000 tested, 4.3% active. AID 1345082; note: nearly all actives have a fitted effect of over 55% in size
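Cytotoxicity was measured by CellTiter-Glo ATP luminescence after 48 or 72 h compound exposure at 37 °C. Mouse NIH 3T3 fibroblasts were seeded at 400 cells/well and dosed by 23 nL pin transfer.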
FLuc inh: Photinus pyralis luciferase inhibition; P08659; purified P. pyralis luciferase, luminescence, biochemical; Potency, µM (top dose mostly 115 µM), most hits filed as inhibitors; 76,000 tested, 2.5% active; note: nearly all actives have a fitted effect of over 65% in size
Target sequence (P08659 whole entry, looked up): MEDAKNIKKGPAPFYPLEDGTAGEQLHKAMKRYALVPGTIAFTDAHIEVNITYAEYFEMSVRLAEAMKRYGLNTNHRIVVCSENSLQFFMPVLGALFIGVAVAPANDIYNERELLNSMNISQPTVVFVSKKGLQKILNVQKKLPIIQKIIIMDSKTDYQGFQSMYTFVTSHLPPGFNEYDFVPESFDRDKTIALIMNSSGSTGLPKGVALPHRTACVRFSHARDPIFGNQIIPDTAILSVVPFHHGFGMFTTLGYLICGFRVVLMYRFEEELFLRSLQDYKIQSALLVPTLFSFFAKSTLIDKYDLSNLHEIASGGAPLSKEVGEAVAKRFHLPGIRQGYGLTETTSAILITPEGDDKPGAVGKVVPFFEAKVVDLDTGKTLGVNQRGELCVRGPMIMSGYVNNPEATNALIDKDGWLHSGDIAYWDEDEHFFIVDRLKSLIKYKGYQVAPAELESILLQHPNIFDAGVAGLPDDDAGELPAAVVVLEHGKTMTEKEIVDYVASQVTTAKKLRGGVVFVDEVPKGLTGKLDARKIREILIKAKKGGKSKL
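FLuc 10nM, D-luciferin 10uM, ATP 10uM, Mg acetate 10mM, Tris acetate pH 7.5, Tween/BSA; cpd qHTS; enzyme added last; CCD luminescence.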
GPT2 inhibitor: GPT2 alanine aminotransferase inhibition; Q8TD30; Potency, µM (series often up to 57.7 µM), most hits filed as inhibitors; 100,000 tested, 0.25% active; Recombinant GPT2, coupled pyruvate oxidase/HRP Amplex Red fluorescence; note: nearly all actives have a fitted effect of over 60% in size
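Fluorescence read-out: pyruvate from GPT2 turnover coupled to pyruvate oxidase, HRP and Amplex Red (0.2mM ThPP, 0.2U/mL PO and HRP, 50uM Amplex final). Substrates 250uM a-KG, 2mM L-alanine; enzyme 10ng/uL; 30 min RT.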
NPR1 antag: antagonists of human natriuretic peptide receptor Npr1 | P16066 | HEK293 hNpr1 GloSensor cGMP, ANP-stimulated luminescence | Potency, µM (series often up to 46.3 µM), actives largely listed as inhibitors | 76,000 tested, 1.6% active | AID 1347048; calls by dose curve; note: nearly all actives have a fitted effect of over 60% in size
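HEK293 cells stably expressing human Npr1 and cGMP GloSensor pGS-40F, loaded 2 h with 2% GloSensor reagent, given compound 30 min at room temperature. Luminescence read before and 20 min after 0.1 nM hNppA.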
HEK cytotox: cytotoxic compounds in HEK 293 cells; HEK 293 viability, ATP luminescence (CellTiter-Glo), 48-72 h; Potency, µM (doses to about 115 µM), usual class: inhibitors; 94,000 tested, 6.6% active; AID 1345083; note: nearly all actives have a fitted effect of over 60% in size
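Luminescence from cellular ATP, measured with CellTiter-Glo, indicates HEK 293 viability. Cells plated at 250 cells/well are treated with compound for 48 or 72 hr at 37 degree Celsius before reagent addition.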
Npr1 antag conf: confirmation of human Npr1 natriuretic peptide receptor antagonists. shares compounds with NPR1 antag. HEK293 hNpr1 cGMP GloSensor luminescence, ANP-stimulated. Potency, µM (top dose mostly 57.6 µM), usual class: inhibitors. 1,400 tested, 76% active. AID 1347044; calls by dose curve; note: nearly all actives have a fitted effect of over 70% in size
NPR2 antag: hNpr2 antagonism, selectivity versus Npr1; shares compounds with NPR1 antag; HEK293 hNpr2 GloSensor cGMP luminescence, CNP-stimulated; Potency, µM (highest dose often 57.6 µM), most hits filed as inhibitors; 1,400 tested, 67% active; calls by dose curve; note: nearly all actives have a fitted effect of over 70% in size
FLuc inh counter: inhibits firefly luciferase, false Npr1 antagonist flag. 1,400 tested, 0.7% active. Potency, µM (highest dose often 57.6 µM), hits mostly inhibitors. purified FLuc enzyme, luminescence, Km substrate. shares compounds with NPR1 antag
GloSensor cGMP: reduces cGMP signal in GloSensor control cells. shares compounds with NPR1 antag. HEK293 GloSensor cGMP, SNP-stimulated, luminescence. Potency, µM (series often up to 57.6 µM), most hits filed as inhibitors. 1,400 tested, 69% active; calls by dose curve; note: nearly all actives have a fitted effect of over 70% in size
A number is an active result. Unless noted, calls come from the whole dose curve; as a rule, active = well fitted curve in the direction sought with a large enough effect; inconclusive = small, poorly fitted or top-dose-only effect, or another doubt; inactive = no such curve, though single readings can be large; an effect the other way counts as inactive or inconclusive.

How did COc1ccc(C2(C(=O)NC3CCCc4c3[nH]c3ccccc43)CCOCC2)cc1 (stereo unspecified) do in these assays?
NIH3T3 tox: 40µM; FLuc inh: inactive; GPT2 inhibitor: inactive; NPR1 antag: inconclusive; HEK cytotox: inconclusive; Npr1 antag conf: 22µM; NPR2 antag: 15µM; FLuc inh counter: inactive; GloSensor cGMP: inactive

What do the screens show for `O=C(NC1CC1)C1(F)CCN(S(=O)(=O)c2ccccc2)CC1`?
NIH3T3 tox: inactive; GPT2 inhibitor: inconclusive; HEK cytotox: inconclusive

Results for Cc1nn2c(c1-c1ccccc1-c1ccccc1)N(Cc1ccc(O)cc1)CCC2 ?
NIH3T3 tox: 8.9µM; FLuc inh: inactive; GPT2 inhibitor: inactive; NPR1 antag: 3.5µM; HEK cytotox: 7.9µM; Npr1 antag conf: 2.8µM; NPR2 antag: 5µM; FLuc inh counter: inactive; GloSensor cGMP: 3.5µM

What do the screens show for `Cc1cccc(CN2CCCC(Cc3ncc(C)n3C(C)C)C2)c1` (stereo unspecified)?
NIH3T3 tox: inconclusive; GPT2 inhibitor: inactive; HEK cytotox: inconclusive

What do the screens show for `COc1cc(OC)cc(C(=O)N2CCCN(c3cc(-c4ccc(Br)cc4)[nH]n3)CC2)c1`?
NIH3T3 tox: 32µM; FLuc inh: inactive; GPT2 inhibitor: inactive; NPR1 antag: 11µM; HEK cytotox: 40µM; Npr1 antag conf: 24µM; NPR2 antag: 22µM; FLuc inh counter: inactive; GloSensor cGMP: 27µM

How did Cc1cc(CNC(=O)c2cc(-c3ccccc3C)cc3c2OCCN3C)no1 do in these assays?
NIH3T3 tox: inconclusive; FLuc inh: inactive; GPT2 inhibitor: inactive; NPR1 antag: inactive; HEK cytotox: inconclusive

What do the screens show for `COc1ccc(OC)c(S(=O)(=O)N[C@H]2CO[C@H]3[C@@H]2OC[C@H]3OC(=O)Nc2ccc(Oc3ccccc3)cc2)c1`?
NIH3T3 tox: inconclusive; FLuc inh: inactive; GPT2 inhibitor: inactive; NPR1 antag: 8.9µM; HEK cytotox: inconclusive; Npr1 antag conf: 11µM; NPR2 antag: 14µM; FLuc inh counter: inactive; GloSensor cGMP: 9.7µM

How did Cn1nccc1CN1CCn2c(nn(-c3ccc(C(F)(F)F)cc3)c2=O)C1 do in these assays?
NIH3T3 tox: inconclusive; GPT2 inhibitor: inactive; HEK cytotox: inconclusive; Npr1 antag conf: inconclusive; NPR2 antag: inconclusive; FLuc inh counter: inactive; GloSensor cGMP: inconclusive

How did O=C(NC1CCCN(c2ccnc3ccnn23)C1)c1ccccc1 (stereo unspecified) do in these assays?
NIH3T3 tox: inconclusive; GPT2 inhibitor: inactive; HEK cytotox: inconclusive

How did CCN1c2cc(C(=O)NCc3ccc(F)cc3)ccc2C(=O)N2CCCCC21 (stereo unspecified) do in these assays?
NIH3T3 tox: inconclusive; FLuc inh: inactive; GPT2 inhibitor: inactive; NPR1 antag: inactive; HEK cytotox: inconclusive

How did COc1ccc(CN2CCOC[C@H]2c2ncc(-c3ccc(C)cc3)[nH]2)cc1 do in these assays?
NIH3T3 tox: 100µM; FLuc inh: inactive; GPT2 inhibitor: inactive; NPR1 antag: inactive; HEK cytotox: inconclusive; Npr1 antag conf: inactive; NPR2 antag: inconclusive; FLuc inh counter: inactive; GloSensor cGMP: inactive

What do the screens show for `CNC(=O)N1CCc2c(sc3ncnc(N(C)C)c23)C1`?
NIH3T3 tox: inconclusive; FLuc inh: inactive; GPT2 inhibitor: inactive; NPR1 antag: inactive; HEK cytotox: inactive

Results for CC(C)(C)CC(=O)N[C@H]1C[C@@H](Cc2cc(CN3CCN(c4ccccc4)CC3)on2)C1(C)C ?
NIH3T3 tox: inconclusive; FLuc inh: inactive; GPT2 inhibitor: inconclusive; NPR1 antag: 2.8µM; HEK cytotox: 25µM; Npr1 antag conf: 3.1µM; NPR2 antag: 3.4µM; FLuc inh counter: inactive; GloSensor cGMP: 2.4µM

How did CC1(C)[C@H](Cc2cc(COc3ccccc3)on2)C[C@@H]1NC1CCOCC1 do in these assays?
NIH3T3 tox: inconclusive; FLuc inh: inactive; GPT2 inhibitor: inactive; NPR1 antag: inactive; HEK cytotox: inconclusive

Results for Cc1cnc(C(=O)N2CC(Oc3ccccc3-c3nc(C4CC4)no3)C2)cn1 ?
NIH3T3 tox: inactive; FLuc inh: inactive; GPT2 inhibitor: inactive; NPR1 antag: inactive; HEK cytotox: inconclusive

What do the screens show for `CCc1cc(N2CCCC(C(=O)c3sccc3C)C2)ncn1` (stereo unspecified)?
NIH3T3 tox: inactive; FLuc inh: inactive; GPT2 inhibitor: inactive; NPR1 antag: 7.1µM; HEK cytotox: 32µM; Npr1 antag conf: 7.7µM; NPR2 antag: 12µM; FLuc inh counter: inactive; GloSensor cGMP: 7.7µM

What do the screens show for `O=C(NCc1nnc2cc(-c3nc(C4CC4)no3)ccn12)c1ccccc1`?
NIH3T3 tox: inactive; FLuc inh: inactive; GPT2 inhibitor: inactive; NPR1 antag: inactive; HEK cytotox: inconclusive

Results for CN1C[C@@H](NC(=O)Nc2cccc(C#N)c2)C[C@H]1c1nc(-c2ccc(Cl)cc2)no1 ?
NIH3T3 tox: 40µM; FLuc inh: inactive; GPT2 inhibitor: inactive; NPR1 antag: 25µM; HEK cytotox: inconclusive; Npr1 antag conf: 16µM; NPR2 antag: 25µM; FLuc inh counter: inactive; GloSensor cGMP: 18µM

What do the screens show for `CCCN[C@H]1C[C@@H](Cc2cc(COc3ccccc3)on2)C1(C)C`?
NIH3T3 tox: inconclusive; FLuc inh: inactive; GPT2 inhibitor: inactive; NPR1 antag: inactive; HEK cytotox: inconclusive

Results for O=C(NCc1ccc(Cl)cc1)C1CCN(c2cc(C(F)(F)F)ncn2)CC1 ?
NIH3T3 tox: inconclusive; FLuc inh: inactive; GPT2 inhibitor: inactive; NPR1 antag: 11µM; HEK cytotox: inconclusive; Npr1 antag conf: 19µM; NPR2 antag: 19µM; FLuc inh counter: inactive; GloSensor cGMP: 15µM

Results for Cc1cccc(-c2cccc(CCOc3cnc4c(ccn4CC(=O)O)c3)c2)c1 ?
NIH3T3 tox: inconclusive; FLuc inh: inactive; GPT2 inhibitor: inconclusive; NPR1 antag: inactive; HEK cytotox: inconclusive
